Laboratory results published in the supplement of paper PMC13380429.

System: Vero E6 infected with SARS-CoV-2
Assay: inhibition of SARS-CoV-2 cytopathic effect; higher = more antiviral protection, active = above 15
Conditions: 48 h

Measured: inhibition of SARS-CoV-2 cytopathic effect

O=C(CCCN1CCC(n2c(=O)[nH]c3ccccc32)CC1)c1ccc(F)cc1 [benperidol]
inactive: 1 nM 0.17% | 8.33 nM -0.44% | 100 nM -0.77% | 833.33 nM 2.15% | 10000 nM -4.28%

N#Cc1ccc(NCCNCC(=O)N2CCC[C@H]2C#N)nc1
inactive: 1 nM 0.59% | 8.33 nM 2.4% | 100 nM -0.06% | 833.33 nM 3.35% | 10000 nM 2.5%

COc1cc2nc(C3CC3)nc(N3CCN(c4ccccc4OC)CC3)c2cc1OC
inactive: 1 nM -1.86% | 8.33 nM -1.01% | 100 nM -1.01% | 833.33 nM 1.94% | 10000 nM -4.17%

O=[N+]([O-])c1cc(Cl)ccc1S(=O)(=O)N1CCN(Cc2ccccc2)CC1
inactive: 1 nM 2.15% | 8.33 nM 2.13% | 100 nM -0.96% | 833.33 nM 3.68% | 10000 nM -1.65%

Clc1cccc(/C=N/N=C/c2cccc(Cl)c2)c1 [3,3'-dichlorobenzaldazine]
inactive: 1 nM 2.78% | 8.33 nM 1.74% | 100 nM 1.33% | 833.33 nM 1.92% | 10000 nM 1.46%

Cc1ccc(-n2nc(C(C)(C)C)cc2NC(=O)NCc2cc(F)ccc2Oc2ccc3c(cnn3CCO)c2)cc1 [pexmetinib]
inactive: 1 nM -0.97% | 8.33 nM -3.1% | 100 nM 0.01% | 833.33 nM 5.81% | 10000 nM 3.62%

CCCCCN(CCCOC)C(=O)[C@@H](CCC(=O)O)NC(=O)c1ccc(Cl)c(Cl)c1 [dexloxiglumide]
inactive: 1 nM -5.32% | 8.33 nM -1.73% | 100 nM 2.58% | 833.33 nM -1.51% | 10000 nM 2.38%

CNC(=O)[C@@H](Cc1ccccc1)N(C)C(=O)[C@@H](Cc1ccc2ccccc2c1)N(C)C(=O)/C=C/CC(C)(C)N [tabimorelin]
inactive: 1 nM 0.97% | 8.33 nM -0.49% | 100 nM -1.39% | 833.33 nM 2.19% | 10000 nM 0.56%

NC[C@H]1O[C@H](O[C@H]2[C@H](O)[C@@H](O[C@H]3O[C@H](CO)[C@@H](O)[C@H](N)[C@H]3O)[C@H](N)C[C@@H]2N)[C@H](N)[C@@H](O)[C@@H]1O [bekanamycin]
inactive: 1 nM -0.6% | 8.33 nM -0.02% | 100 nM -0.32% | 833.33 nM 0% | 10000 nM -1.85%

CS(=O)(=O)Nc1ccc(Cc2noc(-c3ccc4[nH]cc(CCN)c4c3)n2)cc1
inactive: 1 nM -2.75% | 8.33 nM -0.95% | 100 nM -2.42% | 833.33 nM -1.18% | 10000 nM -1.18%

O=C(c1ccc2nccnc2c1)N1CCCCC1 [ampalex]
inactive: 1 nM -0.24% | 8.33 nM 0.88% | 100 nM 0.65% | 833.33 nM 0.17% | 10000 nM 0.77%

Cc1nccn1CCC(C(N)=O)(c1ccccc1)c1ccccc1 [imidafenacin]
inactive: 1 nM -0.4% | 8.33 nM -0.55% | 100 nM 1.32% | 833.33 nM 4.43% | 10000 nM 0.89%

O=C(NOCC1CC1)c1ccc(F)c(F)c1Nc1ccc(I)cc1Cl
inactive: 1 nM -1.59% | 8.33 nM -0.84% | 100 nM -7.28% | 833.33 nM -6.38% | 10000 nM -13.8%

Nc1cc(C(F)(F)F)c(-c2cc(N3CCOCC3)nc(N3CCOCC3)n2)cn1 [buparlisib]
inactive: 1 nM 2.05% | 8.33 nM 0.38% | 100 nM -0.73% | 833.33 nM -3.58% | 10000 nM -12.6%

CCOC(=O)[C@H](CCc1ccccc1)N[C@@H](C)C(=O)N1C(=O)N(C)C[C@H]1C(=O)O [imidapril]
inactive: 1 nM -1.07% | 8.33 nM 0.74% | 100 nM 0.36% | 833.33 nM -0.5% | 10000 nM -1.28%

Nc1ccn([C@H]2CO[C@@H](CO)S2)c(=O)n1 [apricitabine]
inactive: 1 nM 0.27% | 8.33 nM 2.59% | 100 nM 0.92% | 833.33 nM 2.02% | 10000 nM -3.28%

Cn1ccnc1S [methimazole]
inactive: 1 nM 0.07% | 8.33 nM 2.09% | 100 nM 0.26% | 833.33 nM 0.56% | 10000 nM 0.22%

Cc1cccc(C)c1NC(=O)CN1CCCCCC1 [pincainide]
inactive: 1 nM -3.17% | 8.33 nM -5.99% | 100 nM -2.63% | 833.33 nM -1.95% | 10000 nM 0.04%

CN1CCN(c2cccc(Nc3nc4c(-c5ccc(S(C)(=O)=O)cc5)cccn4n3)c2)CC1
inactive: 1 nM -0.26% | 8.33 nM 0.06% | 100 nM 0.85% | 833.33 nM -0.58% | 10000 nM -4.01%

C1=C2CCCN[C@H]2[C@@H]2C[C@H]1[C@H]1CCCCN1C2 [aloperine]
inactive: 1 nM -0.36% | 8.33 nM 2.25% | 100 nM -0.38% | 833.33 nM 0.5% | 10000 nM -1.11%

O=C(NC1CCOCC1)c1ccc(-c2cc(-c3c[nH]nc3-c3ccccn3)ccn2)cc1
inactive: 1 nM 1% | 8.33 nM 0.61% | 100 nM 0.23% | 833.33 nM 4.34% | 10000 nM 3.89%
